# Data: paper PMC7862700, “An all-to-all approach to the identification of sequence-specific readers for epigenetic DNA modifications on cytosine”
# Tests used:
# Experiment in all cases: DAPPL (digital affinity profiling via proximity ligation, sequencing); 10 mM Tris-HCl pH 7.5, 50 mM NaCl, 1 mM DTT, 4% glycerol, room temperature, 30 min; GST-TFs on glutathione beads, 16-mer random dsDNA library, 0.1% formaldehyde crosslink after washing; high values mean tight binding
# FEV = molecular target: T1, FEV (Homo sapiens, UniProt Q99581 1-238); conditions: protein: recombinant; tags: N-terminal GST; dsDNA, one strand shown
# T1 sequence: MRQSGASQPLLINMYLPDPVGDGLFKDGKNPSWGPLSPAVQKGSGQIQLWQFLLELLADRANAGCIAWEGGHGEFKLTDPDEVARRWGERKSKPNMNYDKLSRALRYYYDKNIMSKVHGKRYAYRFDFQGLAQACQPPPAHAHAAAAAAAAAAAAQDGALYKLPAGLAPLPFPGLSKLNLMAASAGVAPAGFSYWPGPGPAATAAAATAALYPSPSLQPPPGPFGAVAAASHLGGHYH
# In short: (§1)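 Binding signal is given per hexamer as its read frequency for a factor divided by its frequency in the tag-only sample. GST-fused human transcription factors were expressed in yeast, captured on glutathione beads, barcoded with DNA and pooled with that sample, then incubated with 200 nmole of a 16-mer random double-stranded DNA library in Tris/NaCl/DTT/glycerol buffer for 30 min at room temperature. The pools were then washed, crosslinked, proximity-ligated, amplified by PCR and sequenced on an Illumina NextSeq500.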
# ETV5 = ETV5 (Homo sapiens, UniProt P41161 1-510); conditions: protein: recombinant; tags: N-terminal GST; dsDNA, one strand shown
# In short: as §1
# HSF1 = HSF1 (Homo sapiens, UniProt Q00613 1-529); conditions: protein: recombinant; tags: N-terminal GST; chain copies: 3; dsDNA, one strand shown
# In short: as §1
# SPIC = molecular target: T2, SPIC (Homo sapiens, UniProt Q8N5J4 1-248); conditions: protein: recombinant; tags: N-terminal GST; dsDNA, one strand shown
# T2 sequence: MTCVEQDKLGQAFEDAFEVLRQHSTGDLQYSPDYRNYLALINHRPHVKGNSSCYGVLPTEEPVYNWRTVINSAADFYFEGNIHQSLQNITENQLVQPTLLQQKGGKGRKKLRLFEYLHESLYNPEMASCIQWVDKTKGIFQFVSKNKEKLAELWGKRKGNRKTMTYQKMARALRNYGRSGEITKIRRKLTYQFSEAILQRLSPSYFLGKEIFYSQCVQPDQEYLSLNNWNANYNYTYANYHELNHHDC
# In short: as §1
# ELF4 = ELF4 (Homo sapiens, UniProt Q99607 1-663); conditions: protein: recombinant; tags: N-terminal GST; dsDNA, one strand shown
# In short: as §1
# ELK4 = molecular target: T3, ELK4 (Homo sapiens, UniProt P28324-2 1-405); conditions: protein: recombinant; tags: N-terminal GST; dsDNA, one strand shown
# T3 sequence: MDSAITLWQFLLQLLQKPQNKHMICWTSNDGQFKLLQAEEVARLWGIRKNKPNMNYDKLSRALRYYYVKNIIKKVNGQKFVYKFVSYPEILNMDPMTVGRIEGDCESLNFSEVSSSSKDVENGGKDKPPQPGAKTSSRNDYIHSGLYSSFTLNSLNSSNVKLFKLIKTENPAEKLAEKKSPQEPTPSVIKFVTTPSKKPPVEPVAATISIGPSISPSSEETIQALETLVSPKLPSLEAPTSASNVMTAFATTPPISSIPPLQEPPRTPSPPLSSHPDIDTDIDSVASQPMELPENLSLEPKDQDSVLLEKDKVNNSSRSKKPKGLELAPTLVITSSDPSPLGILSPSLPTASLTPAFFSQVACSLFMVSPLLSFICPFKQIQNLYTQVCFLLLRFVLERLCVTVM
# In short: as §1
# ETV2 = molecular target: T4, ETV2 (Homo sapiens, UniProt O00321 1-342); conditions: protein: recombinant; tags: N-terminal GST; dsDNA, one strand shown
# T4 sequence: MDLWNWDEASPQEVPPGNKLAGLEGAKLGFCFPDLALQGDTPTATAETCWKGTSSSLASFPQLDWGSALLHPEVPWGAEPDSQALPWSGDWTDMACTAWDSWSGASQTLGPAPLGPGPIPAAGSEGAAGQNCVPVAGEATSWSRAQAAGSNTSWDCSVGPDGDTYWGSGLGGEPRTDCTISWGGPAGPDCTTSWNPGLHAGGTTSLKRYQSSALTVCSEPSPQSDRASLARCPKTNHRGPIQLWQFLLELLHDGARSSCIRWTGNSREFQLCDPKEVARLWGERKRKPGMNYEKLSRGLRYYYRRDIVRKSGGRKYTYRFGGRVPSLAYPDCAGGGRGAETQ
# In short: as §1
# ELF3 = molecular target: T5, ELF3 (Homo sapiens, UniProt P78545 1-371); conditions: protein: recombinant; tags: N-terminal GST; dsDNA, one strand shown
# T5 sequence: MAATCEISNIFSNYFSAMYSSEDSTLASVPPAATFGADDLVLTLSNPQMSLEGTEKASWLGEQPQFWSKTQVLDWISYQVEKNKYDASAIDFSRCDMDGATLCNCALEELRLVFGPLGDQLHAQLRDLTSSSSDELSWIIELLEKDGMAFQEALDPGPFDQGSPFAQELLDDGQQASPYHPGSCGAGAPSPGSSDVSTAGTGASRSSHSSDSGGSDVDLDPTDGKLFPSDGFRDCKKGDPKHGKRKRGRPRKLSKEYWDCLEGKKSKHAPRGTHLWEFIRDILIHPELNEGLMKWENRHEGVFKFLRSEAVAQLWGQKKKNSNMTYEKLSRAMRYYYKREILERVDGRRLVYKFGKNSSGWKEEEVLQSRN
# In short: as §1
# CRX = CRX (Homo sapiens, UniProt O43186 1-299); conditions: protein: recombinant; tags: N-terminal GST; dsDNA, one strand shown
# In short: as §1
# Chain of CRX (O43186 whole entry): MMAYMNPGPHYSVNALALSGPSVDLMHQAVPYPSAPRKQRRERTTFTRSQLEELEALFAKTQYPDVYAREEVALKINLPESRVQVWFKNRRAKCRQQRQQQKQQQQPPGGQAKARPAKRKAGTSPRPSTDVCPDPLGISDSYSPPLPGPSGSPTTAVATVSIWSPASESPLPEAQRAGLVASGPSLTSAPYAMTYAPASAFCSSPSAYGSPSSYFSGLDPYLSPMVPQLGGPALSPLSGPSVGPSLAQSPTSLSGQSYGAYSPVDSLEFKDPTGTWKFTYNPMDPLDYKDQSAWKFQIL
# Chain of ETV5 (P41161 whole entry): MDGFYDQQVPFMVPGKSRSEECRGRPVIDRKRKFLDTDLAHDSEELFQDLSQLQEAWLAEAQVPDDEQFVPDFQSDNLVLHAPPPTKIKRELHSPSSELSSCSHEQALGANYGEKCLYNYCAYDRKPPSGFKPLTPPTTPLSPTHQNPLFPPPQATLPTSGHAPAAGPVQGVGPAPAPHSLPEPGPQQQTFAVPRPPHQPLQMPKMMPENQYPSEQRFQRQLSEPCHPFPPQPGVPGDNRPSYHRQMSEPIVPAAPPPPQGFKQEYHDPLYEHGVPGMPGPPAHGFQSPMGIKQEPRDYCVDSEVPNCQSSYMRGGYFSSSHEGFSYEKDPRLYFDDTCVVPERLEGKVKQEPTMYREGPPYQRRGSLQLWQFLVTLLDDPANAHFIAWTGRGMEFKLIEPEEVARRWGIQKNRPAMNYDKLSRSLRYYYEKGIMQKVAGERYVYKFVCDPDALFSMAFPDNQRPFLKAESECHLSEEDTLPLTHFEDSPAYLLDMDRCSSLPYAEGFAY
# Chain of ELF4 (Q99607 whole entry): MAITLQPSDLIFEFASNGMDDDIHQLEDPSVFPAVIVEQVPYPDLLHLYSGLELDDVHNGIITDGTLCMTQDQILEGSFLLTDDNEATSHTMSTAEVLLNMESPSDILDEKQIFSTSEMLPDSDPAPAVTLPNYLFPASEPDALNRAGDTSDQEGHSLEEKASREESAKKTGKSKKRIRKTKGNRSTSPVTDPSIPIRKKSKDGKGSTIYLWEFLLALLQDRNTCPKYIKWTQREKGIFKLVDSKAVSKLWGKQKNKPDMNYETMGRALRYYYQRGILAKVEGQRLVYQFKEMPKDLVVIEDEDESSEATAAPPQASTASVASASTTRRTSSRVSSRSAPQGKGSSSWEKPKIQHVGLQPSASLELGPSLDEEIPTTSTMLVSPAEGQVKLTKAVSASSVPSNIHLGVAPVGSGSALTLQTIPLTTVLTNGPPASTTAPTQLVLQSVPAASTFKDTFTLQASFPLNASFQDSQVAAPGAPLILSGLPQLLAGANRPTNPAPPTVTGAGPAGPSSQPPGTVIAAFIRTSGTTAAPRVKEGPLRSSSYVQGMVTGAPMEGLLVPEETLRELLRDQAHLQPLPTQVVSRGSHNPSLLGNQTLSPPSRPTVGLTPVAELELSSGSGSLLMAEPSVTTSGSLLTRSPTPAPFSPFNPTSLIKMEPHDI
# Chain of HSF1 (Q00613 whole entry): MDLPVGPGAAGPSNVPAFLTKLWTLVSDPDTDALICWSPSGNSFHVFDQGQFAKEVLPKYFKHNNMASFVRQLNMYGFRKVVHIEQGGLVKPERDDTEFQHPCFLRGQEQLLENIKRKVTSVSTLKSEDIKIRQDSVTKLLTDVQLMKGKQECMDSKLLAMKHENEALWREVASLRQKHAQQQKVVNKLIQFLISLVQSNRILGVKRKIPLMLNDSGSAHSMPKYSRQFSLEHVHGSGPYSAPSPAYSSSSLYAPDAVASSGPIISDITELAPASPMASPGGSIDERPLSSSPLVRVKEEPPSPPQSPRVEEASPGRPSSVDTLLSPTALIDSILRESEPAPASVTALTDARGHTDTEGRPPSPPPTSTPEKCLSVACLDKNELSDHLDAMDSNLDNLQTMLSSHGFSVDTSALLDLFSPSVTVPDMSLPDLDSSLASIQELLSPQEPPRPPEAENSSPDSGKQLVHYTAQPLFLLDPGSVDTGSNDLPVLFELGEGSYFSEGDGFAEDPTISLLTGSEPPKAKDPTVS
sequence,measurement,setting,value
ATGTTT,binding signal,FEV,"1.36 fold enrichment (6-mer frequency, TF over GST control)"
same,binding signal,ETV5,"1.4 fold enrichment (6-mer frequency, TF over GST control)"
same,binding signal,HSF1,"1.32 fold enrichment (6-mer frequency, TF over GST control)"
same,binding signal,SPIC,"1.27 fold enrichment (6-mer frequency, TF over GST control)"
same,binding signal,ELF4,"1.3 fold enrichment (6-mer frequency, TF over GST control)"
same,binding signal,ELK4,"1.37 fold enrichment (6-mer frequency, TF over GST control)"
same,binding signal,ETV2,"1.41 fold enrichment (6-mer frequency, TF over GST control)"
same,binding signal,ELF3,"1.34 fold enrichment (6-mer frequency, TF over GST control)"
same,binding signal,CRX,"1.26 fold enrichment (6-mer frequency, TF over GST control)"
